# According to the supplement of paper PMC6555819:
# Tests used:
# Experiment in all cases: PBM binding z-score (relative to random genomic background probes); higher = stronger binding; sequences stand for … in GC…GCGATTGACAGCGTAGAATGAAGG
# [1] = test system: PPARg:RXRa DBDmut IVT, anti-RXR (DBD mutation: RXRa K156A/R161A, NR concentration 270 nM, RXRa partner concentration 90 nM)
# In short: (§1)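 Scanned fluorescence from custom Agilent 4×180K protein-binding microarrays was regression-normalized. Binding z-scores use random background probes as reference. Ligand-free nuclear receptor dimers were incubated on the arrays for 1 h and detected with antibodies against each partner (one per run).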
# [2] = test system: PPARg:RXRa IVT, anti-PPARg (NR concentration 270 nM, RXRa partner concentration 90 nM)
# In short: as §1
# [3] = test system: PPARg DBDmut:RXRa IVT, anti-PPARg (DBD mutation: PPARg1 K132A/R137A, NR concentration 270 nM, RXRa partner concentration 90 nM)
# In short: as §1
# [4] = test system: PPARg DBDmut IVT, anti-PPARg (DBD mutation: PPARg1 K132A/R137A, NR concentration 270 nM)
# In short: as §1
# [5] = test system: PPARg homodimer (NR concentration 180 nM)
# In short: as §1
# [6] = test system: PXR:RXRa (NR concentration 270 nM, RXRa partner concentration 90 nM)
# In short: as §1
# [7] = test system: PXR homodimer (NR concentration 270 nM)
# In short: as §1
# [8] = test system: RARa:RXR (NR concentration 270 nM, RXRa partner concentration 90 nM)
# In short: as §1
# [9] = test system: RARa homodimer (NR concentration 270 nM)
# In short: as §1
# [10] = test system: RARb:RXRa (NR concentration 270 nM, RXRa partner concentration 90 nM)
# In short: as §1
# [11] = test system: RARb homodimer (NR concentration 270 nM)
# In short: as §1
# [12] = test system: RARg:RXRa (NR concentration 270 nM, RXRa partner concentration 90 nM)
# In short: as §1
# [13] = test system: RARg homodimer (NR concentration 270 nM)
# In short: as §1
# [14] = test system: RXRa DBDmut IVT, anti-RXR (DBD mutation: RXRa K156A/R161A, NR concentration 90 nM)
# In short: as §1
# [15] = test system: RXRa homodimer (NR concentration 180 nM)
# In short: as §1
# [16] = test system: THRa:RXRa (NR concentration 90 nM, RXRa partner concentration 90 nM)
# In short: as §1
# [17] = test system: THRa homodimer (NR concentration 90 nM)
# In short: as §1
# [18] = test system: VDR homodimer (NR concentration 270 nM)
# In short: as §1
Sequence,PBM binding z-score [1],PBM binding z-score [2],PBM binding z-score [3],PBM binding z-score [4],PBM binding z-score [5],PBM binding z-score [6],PBM binding z-score [7],PBM binding z-score [8],PBM binding z-score [9],PBM binding z-score [10],PBM binding z-score [11],PBM binding z-score [12],PBM binding z-score [13],PBM binding z-score [14],PBM binding z-score [15],PBM binding z-score [16],PBM binding z-score [17],PBM binding z-score [18]
ATATGTAGGTTAGCTGGGGTCAATCAGACTAGGC,6.88,6.36,2.08,1.26,2.34,6,1.44,5.08,1.21,3.04,3.82,4.3,3.37,1.26,5.42,5.12,2.82,3.44
CGTCAAAATTCAACTAAGGTAACGTAAAGCACGC,-0.174,0.543,0.555,1.22,-0.0431,0.326,0.413,1.71,1.69,0.577,0.445,0.33,0.586,0.407,0.529,2.94,1.75,0.233
CCTAGCAGGCCAATGTGGGTCACTCAAGGCTTGA,4.05,4.91,-0.196,-1.11,0.296,1.24,-0.313,1.55,-0.725,1.54,2.16,1.23,1.02,-0.341,1.15,2.63,-0.567,-0.0479
TCTCGGAGGACACGAAAGGTCAGAGCGCGACATC,1.45,1.17,-0.212,-0.0951,3.06,4.27,0.685,4.73,1.1,4.27,4.91,5.18,5.35,1.09,4.3,3.82,1.12,1.22
CTCGAAAGGTCGGTTGAGGTGCGTATACGGATAA,-0.22,0.354,-0.47,-0.617,0.786,1.84,0.0676,1.44,-0.0377,2.92,1.76,2.59,2.85,0.676,2.12,3.88,-0.208,0.626
ACTCGGAGGAGAAAGGTCAGAGCTACGCCAGTGA,0.262,1.73,-0.454,-0.291,2.29,3.09,0.0761,3.7,1.26,3.93,4.21,4.22,4.04,0.158,4,2.36,-0.0607,0.437
ACAGACGGGTGATGAAGGTAACTCAGGCTATCAT,-0.229,0.424,0.246,-0.242,-0.329,-0.323,-0.116,-0.078,-0.0586,-0.204,-0.00116,-0.0351,0.218,-0.512,0.0942,0.536,0.269,-0.203
ACAGACAGGTGAGTTAAGGTAACTCAGCTGGACG,0.272,0.601,0.0974,0.513,0.279,0.151,-0.384,1.29,-0.525,0.48,-0.0673,0.439,0.59,-0.352,0.374,4.35,1.8,-0.547
TCTTGTAGATCAACAGGGGGTTAAGAAAGATCGA,2.83,3.29,5.31,7.46,1.07,2.5,0.467,2.42,0.939,1.71,1.32,1.91,0.92,1.89,1.93,1.86,0.559,0.493
TCTTGTAGATCAGCAGGTTCAGAAAGCTGGCCAA,1.4,0.189,-0.291,-0.791,-0.268,0.644,-0.241,0.455,-0.229,0.0377,-0.402,-0.138,-0.569,0.668,0.303,0.00022,-0.821,1.58
CGAACGACGGCATGAGTTGATAGCAAATGCCGAT,-1.05,-1.08,-1.17,-0.517,-0.497,-0.722,-0.155,-0.909,-0.629,-1.05,-1.1,-0.397,-0.191,-0.218,-0.57,-0.799,-1.12,-0.0876
CGGACTAGGTCATCCAGGACAGTGAATACATTGA,7.5,7.58,1.52,0.792,1.9,1.59,0.944,1.89,0.179,3.49,2.76,3.66,4.36,1.7,2.43,3.48,1.79,1.59
CCTACTGGGCCACGAAAGGTCATTGCTTCAGTGA,5.37,5.7,1.88,1.06,3.27,5.56,2.05,5.35,1.56,3.94,4.75,4.81,4.35,0.871,4.81,3.73,0.827,2.61
ATCGATAGGTCGTGAGGTGAGTATACAGAAAGGC,-0.14,1.35,1,0.371,0.792,1,0.158,1.94,0.167,1.97,1.39,2.16,1.84,0.0211,2.15,2.47,1.33,0.361
CCTCCAAGGTCAATGCTAGGTCAGTGAAAGCATT,3.02,3.34,-0.0903,-0.621,4.19,4.52,1.09,5.43,1.36,5.22,5.1,7.37,6.33,3.35,4.78,4.47,2.91,2.71
